Reference: PubChem BioAssay (NCATS)
Inconclusive results are not listed. Active and inactive are the calls of the source. Calls come from the whole dose curve; as a rule, active = well fitted curve in the direction sought with a large enough effect; inconclusive = small, poorly fitted or top-dose-only effect, or another doubt; inactive = no such curve, though single readings can be large; an effect the other way counts as inactive or inconclusive.

Tests used:
[1] = Quantitative High-Throughput drug screen in 47 multiple myeloma cell lines against the NCATS MIPE library collection: ARD_JJKsccE7 cell viability assay (AID 1918929)
How it was run: (§1)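 CellTiter-Glo ATP luminescence gave viability after 48 h compound treatment at 37C of 500 multiple myeloma cells per well. Normalisation used DMSO-only wells as 100% and media-only wells as 0% viability; primary qHTS of approved and investigational drugs.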

[2] = Quantitative High-Throughput drug screen in 47 multiple myeloma cell lines against the NCATS MIPE library collection: Karpas620_DSMZ cell viability assay (AID 1918959); note: nearly all actives have a fitted effect of over 30% in size
How it was run: (§2)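 Approved and investigational drugs from MIPE 4.0 were added by pin tool to 500 cells per well. After 48 hours at 37C, ATP-based CellTiter-Glo luminescence indicated remaining viability.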

[3] = Quantitative High-Throughput drug screen in 47 multiple myeloma cell lines against the NCATS MIPE library collection: KMM1_JCRB cell viability assay (AID 1918960); note: nearly all actives have a fitted effect of over 30% in size
How it was run: (§3)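 Each line was plated at 500 cells/well and treated 48 h with library drugs. Viability came from CellTiter-Glo luminescence relative to DMSO and cell-free medium controls.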

[4] = Quantitative High-Throughput drug screen in 47 multiple myeloma cell lines against the NCATS MIPE library collection: KHM11_PLB cell viability assay (AID 1918962); note: nearly all actives have a fitted effect of over 35% in size
How it was run: as §2

[5] = Quantitative High-Throughput drug screen in 47 multiple myeloma cell lines against the NCATS MIPE library collection: JIM3_ECACC cell viability assay (AID 1918963; note: nearly all actives have a fitted effect of over 35% in size)
How it was run: as §2

[6] = Quantitative High-Throughput drug screen in 47 multiple myeloma cell lines against the NCATS MIPE library collection: JJN3_DSMZ cell viability assay (AID 1918966; note: nearly all actives have a fitted effect of over 50% in size)
How it was run: as §1

[7] = Quantitative High-Throughput drug screen in 47 multiple myeloma cell lines against the NCATS MIPE library collection: H1112_PLB cell viability assay (AID 1918967; note: nearly all actives have a fitted effect of over 30% in size)
How it was run: as §1

[8] = Quantitative High-Throughput drug screen in 47 multiple myeloma cell lines against the NCATS MIPE library collection: Karpas25_ECACC cell viability assay (AID 1918968; note: nearly all actives have a fitted effect of over 35% in size)
How it was run: as §1

[9] = Quantitative High-Throughput drug screen in 47 multiple myeloma cell lines against the NCATS MIPE library collection: KMS12BM_JCRB cell viability assay (AID 1918971); note: nearly all actives have a fitted effect of over 35% in size
How it was run: as §2

[10] = Quantitative High-Throughput drug screen in 47 multiple myeloma cell lines against the NCATS MIPE library collection: KMS12PE_JCRB cell viability assay (AID 1918972); note: nearly all actives have a fitted effect of over 30% in size
How it was run: (§4)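 Inhibition of cell viability is measured here. Each line was plated at 500 cells per well, treated with MIPE 4.0 drugs, kept 48 hours at 37C, then assayed for ATP content by CellTiter-Glo luminescence.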

[11] = Quantitative High-Throughput drug screen in 47 multiple myeloma cell lines against the NCATS MIPE library collection: KMS20_JCRB cell viability assay (AID 1918973); note: nearly all actives have a fitted effect of over 45% in size
How it was run: as §1

[12] = Quantitative High-Throughput drug screen in 47 multiple myeloma cell lines against the NCATS MIPE library collection: ARP1_JJKsccF8 cell viability assay (AID 1918928; note: nearly all actives have a fitted effect of over 40% in size)
How it was run: as §3

[13] = Quantitative High-Throughput drug screen in 47 multiple myeloma cell lines against the NCATS MIPE library collection: JIM1_ECACC cell viability assay (AID 1918964)
How it was run: as §1

[14] = Quantitative High-Throughput drug screen in 47 multiple myeloma cell lines against the NCATS MIPE library collection: INA6_PLB cell viability assay (AID 1918965; note: nearly all actives have a fitted effect of over 55% in size)
How it was run: as §4

[15] = Quantitative High-Throughput drug screen in 47 multiple myeloma cell lines against the NCATS MIPE library collection: KMS21BM_JCRB cell viability assay (AID 1918974); conditions: ATP luminescence, 48 h; viability: at 45.8 µM (top of the series) unless noted
How it was run: as §1

[16] = Quantitative High-Throughput drug screen in 47 multiple myeloma cell lines against the NCATS MIPE library collection: Karpas417_ECACC cell viability assay (AID 1918961); conditions: Karpas417 myeloma viability, CellTiter-Glo ATP luminescence, 48 h; viability (% of DMSO): at 45.8 µM (top of the series)
How it was run: as §4

[17] = Quantitative High-Throughput drug screen in 47 multiple myeloma cell lines against the NCATS MIPE library collection: KMS27_JCRB cell viability assay (AID 1918970); note: nearly all actives have a fitted effect of over 30% in size
How it was run: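 Each line is seeded at 500 cells per well and treated with library compounds for 48 hours under 37 °C, 5% CO2. CellTiter-Glo is then added for 5 min at room temperature before median relative luminescence is recorded.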

[18] = Quantitative High-Throughput drug screen in 47 multiple myeloma cell lines against the NCATS MIPE library collection: MMM1_PLB cell viability assay (AID 1918976); note: nearly all actives have a fitted effect of over 35% in size
How it was run: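 ATP-based luminescence (CellTiter-Glo, 5 min RT incubation) quantified surviving cells following two days' treatment with MIPE 4.0 agents at 37 °C, 5% CO2.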

[19] = Quantitative High-Throughput drug screen in 47 multiple myeloma cell lines against the NCATS MIPE library collection: KMS26_JCRB cell viability assay (AID 1918975); note: nearly all actives have a fitted effect of over 45% in size
How it was run: as §2

Measured: Potency
Potency is the fitted concentration of half-maximal effect.

COc1ccc(C2Sc3ccccc3N(CCN(C)C)C(=O)C2OC(C)=O)cc1 (stereo not given)
active: [9] 2.64 µM
inactive: [1] | [2] | [3] | [4] | [5] | [6] | [7] | [8] | [10] | [11]

CC1(C)CCC[C@@]2(C)[C@@H]1CC[C@@]1(C)OC(=O)C[C@H]21
inactive: [12] | [2] | [3] | [5] | [13] | [14] | [6] | [7] | [8] | [15]
active: [10] 14.8 µM

C[N+](C)(C)CC(=O)O
inactive: [1] | [3] | [16] | [4] | [7] | [10]

O=C1c2c(O)cc(O)cc2O[C@H](c2cc(O)c(O)c(O)c2)[C@H]1O
inactive: [4] | [5] | [7] | [17] | [10]
active: [12] 11.8 µM | [13] 5.9 µM | [6] 16.6 µM | [18] 10.5 µM

CN(C)Cc1cccc(N=C(c2ccccc2)c2c(O)[nH]c3cc(C(=O)N(C)C)ccc23)c1
inactive: [12]
active: [4] 5.9 µM | [5] 1.87 µM | [14] 18.7 µM | [10] 16.6 µM | [15] 9.35 µM

COc1cccc([C@@H](C)NCCCc2ccccc2Cl)c1
inactive: [12] | [4] | [5] | [6] | [9] | [19]
active: [15] 16.6 µM

CCOC(=O)C1=C(N)Oc2ccc(Br)cc2C1C(C#N)C(=O)OCC (stereo not given)
active: [2] 18.7 µM | [3] 16.6 µM | [16] 8.33 µM | [4] 20.9 µM | [5] 23.5 µM | [14] 18.7 µM | [6] 20.9 µM | [7] 16.6 µM | [8] 20.9 µM | [17] 18.7 µM | [9] 18.7 µM | [10] 18.7 µM | [19] 14.8 µM | [18] 20.9 µM

CO[C@H]1C[C@@H]2CC[C@@H](C)[C@@](O)(O2)C(=O)C(=O)N2CCCC[C@@H]2C(=O)O[C@H]([C@H](C)C[C@@H]2CC[C@H](OCCO)[C@H](OC)C2)CC(=O)[C@H](C)C=C(C)[C@@H](O)[C@@H](OC)C(=O)[C@H](C)C[C@H](C)C=CC=CC=C1C
inactive: [7]
active: [6] 6.62 µM | [17] 4.18 µM | [9] 4.18 µM | [11] 3.72 µM | [15] 7.43 µM

COc1cc(N2CCC(N3CCN(C)CC3)CC2)ccc1Nc1ncc(Cl)c(Nc2ccccc2S(=O)(=O)C(C)C)n1
inactive: [8]

O=C1NC(=O)C(=Cc2ccc3c(c2)OC(F)(F)O3)S1
inactive: [13]
active: [1] 16.6 µM | [14] 26.4 µM | [7] 20.9 µM | [8] 18.7 µM | [11] 13.2 µM | [15] 3.32 µM

Cn1c(N2CCCCS2(=O)=O)nc(C(=O)NCc2ccc(F)cc2)c(O)c1=O
inactive: [3] | [4] | [5] | [7] | [11]
active: [8] 20.9 µM | [10] 20.9 µM

O=C1NC(=O)C(=Cc2cccc(C(F)(F)F)c2)S1
active: [16] 26.4 µM | [9] 20.9 µM | [15] 8.33 µM | [18] 23.5 µM

CO[C@H]1C[C@@H]2CC[C@@H](C)[C@@](O)(O2)C(=O)C(=O)N2CCCC[C@@H]2C(=O)O[C@H]([C@H](C)C[C@@H]2CC[C@H](OP(C)(C)=O)[C@H](OC)C2)CC(=O)[C@H](C)C=C(C)[C@@H](O)[C@@H](OC)C(=O)[C@H](C)C[C@H](C)C=CC=CC=C1C
active: [7] 18.7 µM | [8] 20.9 µM | [15] 18.7 µM

CN(C[C@@H]1COCCO1)S(=O)(=O)Nc1ccc2ccc3ncc(-c4cnn(C)c4)cc3c(=O)c2c1
active: [3] 1.48 µM | [14] 4.18 µM | [7] 1.66 µM | [8] 3.32 µM | [9] 16.6 µM | [10] 0.743 µM | [11] 1.18 µM | [15] 5.26 µM

O=C1Nc2ccc(Cl)cc2C(C#CC2CC2)(C(F)(F)F)O1 (stereo not given)
active: [14] 20.9 µM | [7] 23.5 µM | [9] 23.5 µM | [11] 20.9 µM | [19] 23.5 µM

CCn1cc(C(=O)O)c(=O)c2ccc(C)nc21
inactive: [1] | [5] | [13] | [7] | [8] | [17] | [10]

COc1ccc2c(Oc3ccc(NC(=O)c4c(C)n(CC(C)(C)O)n(-c5ccccc5)c4=O)nc3)ccnc2c1
inactive: [2] | [5] | [13] | [7] | [17]

Cn1cc(C=C2C(=O)Nc3cccnc32)c2ccccc21
inactive: [7] | [8] | [17] | [9] | [19]
active: [5] 16.6 µM

O=C(Nc1ccccc1Br)N[C@@H]1CCN(c2ccc(C(F)(F)F)cn2)C1
inactive: [16] | [10]
active: [4] 14.8 µM | [5] 18.7 µM | [14] 16.6 µM | [8] 18.7 µM | [18] 23.5 µM
